Active and inactive are the calls of the source.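 How the source made its calls: active means inhibition above the hit cutoff set in the earlier primary screen (cut at about 27% in these data); inactive means the rest.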
Each compound was assayed against Protein phosphatase methylesterase 1 (Homo sapiens) (UniProt Q9Y570) (assay: human PME-1 methylesterase inhibition confirmation – biochemical, fluorescence polarization, FP-Rh probe, triplicate (AID 2171;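 further: 0% = enzyme with DMSO and 100% = wells lacking PME-1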)). Conditions: recombinant PME-1, FP-Rh probe fluorescence polarization; at 5.9 µM; stronger effect = higher value.
Chain of Protein phosphatase methylesterase 1 (Homo sapiens) (Q9Y570 whole entry, looked up): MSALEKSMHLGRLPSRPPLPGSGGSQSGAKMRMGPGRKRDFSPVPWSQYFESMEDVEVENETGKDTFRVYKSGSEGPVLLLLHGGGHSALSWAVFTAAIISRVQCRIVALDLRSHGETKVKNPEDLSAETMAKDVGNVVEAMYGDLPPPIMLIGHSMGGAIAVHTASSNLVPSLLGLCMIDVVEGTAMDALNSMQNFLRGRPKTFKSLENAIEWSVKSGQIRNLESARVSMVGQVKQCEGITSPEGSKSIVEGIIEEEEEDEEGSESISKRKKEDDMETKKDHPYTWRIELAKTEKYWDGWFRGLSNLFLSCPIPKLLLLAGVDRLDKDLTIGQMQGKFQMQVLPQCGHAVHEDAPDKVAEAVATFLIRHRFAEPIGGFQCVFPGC

SMILES	inhibition
O=C1CC(N(O)c2ccccc2)C(=O)N1c1cc(Cl)cc(Cl)c1 (stereo not given)	5.35% (inactive)
COc1cc2c(C#N)c(N3CCN(c4ccccc4OC)CC3)nc(N)c2c(N)n1	78% (active)
CC1=NN(c2ccccc2)C(=O)C1N=Nc1cccc(O)c1 (stereo not given)	28.1% (active)
Fc1ccc2nc(Nc3nc4cc5c(cc4s3)OCCO5)sc2c1	77.5% (active)
Oc1ccc(/C=C/c2ccc3cccc(O)c3n2)cc1Br	23.9% (inactive)
Cc1ccc(NS(=O)(=O)c2cccc(C(=O)N3CCN(c4ncccn4)CC3)c2)cc1	9.07% (inactive)
Cc1ccc(NC(=O)CS(=O)CC(=O)Nc2ccccc2-c2ccc(C)o2)cc1 (stereo not given)	2.84% (inactive)
O=C(Nc1cccc(-c2csc(Nc3ccccc3)n2)c1)c1cc([N+](=O)[O-])cc(C(F)(F)F)c1	23% (inactive)
Cc1ccc(S(=O)(=O)N2CCN(C(=O)Cn3cnc4c3c(=O)n(C)c(=O)n4C)CC2)cc1C	20.7% (inactive)
C=CCn1c(O)c(N=Nc2ccccc2O)c2ccccc21	29.2% (active)
COc1ccc(NC(=O)c2c[nH]n3c(=O)cc(C4CCN(C(=O)OC(C)(C)C)CC4)nc23)cc1Cl	25.1% (inactive)
COc1ccc(/C=N/Nc2nc3ccccc3o2)cc1O	29.9% (active)
Cn1nc(-c2ccc(Cl)cc2)nc2c(=O)n(C)c(=O)nc1-2	44.8% (active)
Cc1cc(C(C#N)c2ccc(Cl)cc2)c(Cl)cc1NC(=O)c1cc(I)cc(I)c1O (stereo not given)	47.6% (active)
COC(=O)c1ccccc1C(=O)c1ccc2c(c1)NC(=O)CO2	7.04% (inactive)
